What all share (assay): NCI-60 one-dose screen, 48 h (100 = growth as untreated, 0 = no growth, -100 = all killed)
Common to all, as to conditions: 10 µM unless noted

Assay [1] concerns NCI-H23 lung.
Assay [2] deals with NCI-H226 lung.
The test system of assay [3] is NCI-H322M lung.
The subject of assay [4] is HOP-62 NSCLC.
For assay [5], the system named is NCI-H460 lung.
Assay [6] concerns HOP-92 NSCLC.
Assay [7] deals with NCI-H522 lung.
The test system of assay [8] is A549/ATCC NSCLC.
Assay [9] deals with 786-0 renal.
Assay [10] relates to COLO 205 colon.

This is part of a sample that, as a whole, favours compounds with a hit. Of some 83,000 tested, about 20% had one in any assay.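 Treatment: one concentration, 48 hours, 96-well format. Scoring: percent growth, with anything below 10 considered active.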 A number with no mark means an inactive call. The source made the active and inactive calls.

The results in this text go back to PubChem BioAssay (NCI).

Turning to `O=C1[C@@H]2Cc3c([nH]c4ccccc34)[C@H](c3c(Cl)cccc3Cl)N2C(=O)CN1C1CCN(Cc2ccccc2)CC1`, the growth was 41.7% in assay [1]; 74.9% in assay [2]; 77.7% in assay [3]; 81.3% in [4]; 9.15% (active) in assay [5]; 42.8% in [6]. The growth is 63.5% in [7], 12.7% in assay [8], -26.6% (active) in assay [9] and 75% in [10].
As for `COc1ccc(-c2ccnc3c(C#N)c(Nc4ccccc4)nn23)cc1OC`, the growth in [1] was 93%; in assay [2], 62.6%; in assay [3], 91.2%; in assay [4], 86.5%; in assay [5], 92.8%; in assay [6], -0.0748% (active). The growth is 81.4% in assay [7], 85.4% in assay [8], 85.7% in [9] and 97.1% in [10].
In the case of `O=C1C[C@@H](c2ccccc2)Oc2c(Cc3ccccc3O)c(O)c(Cc3cc(Cc4cc(Cc5ccccc5O)ccc4O)ccc3O)c(O)c21`, the growth in assay [1] was 94.7%; in assay [2], 86%; in assay [3], 110%; in [4], 97.4%; in assay [5] it was 104%; in [6], 78%. Moreover, the growth was 107% in assay [7], 101% in [8], 100% in assay [9] and 111% in assay [10].
Take `Nc1ccc(-c2nnc(SCc3ccc(O)c4ncccc34)n2-c2ccccc2)cc1`: the growth in assay [1] was 13.2%; in assay [2], 44%; in assay [3], 23.7%; in assay [4] it was 17%; in assay [5], 5.71% (active); in assay [6], -21% (active). The growth was 17.5% in assay [7], 14.1% in assay [8], 19.9% in assay [9] and 4.41% (active) in assay [10].
`O=S(=O)(NCCCNc1nccc(-n2cnc3ccccc32)n1)c1ccc(F)cc1`: the growth is 70.4% in [1]; 64.1% in assay [2]; 99.5% in assay [3]; 82.7% in assay [4]; 79.7% in [5]; 87.9% in assay [6]. Also, the growth in assay [7] is 68.5%; in assay [8], 88.8%; in [9], 97.7%; in assay [10] it was 86%.
Consider `CCCCCCNC(=O)Oc1ccc(/C(=C(\C)c2ccc(OC)cc2)c2ccc(OCCN(C)C)cc2)cc1`, for which the growth in assay [1] was 84.4%; in assay [2] it was 105%; in assay [3], 89%; in [4], 89.8%; in assay [5], 67.6%; in [6], 50.4%. Besides, the growth in assay [7] was 98%; in [8] it was 74.7%; in assay [9], 62.3%; in assay [10] it was 90.4%.
For `Cc1cn(-c2cc(NC(=O)c3cncc(C#Cc4cnc5ccc(OCCCS(C)(=O)=O)nn45)c3)cc(C(F)(F)F)c2)cn1`, the growth in assay [1] is -5.32% (active); in [2], 4.42% (active); in assay [3] it was 24.4%; in assay [4] it was 25.5%; in [5], 18.6%; in assay [6], -34.5% (active). Also, the growth in [7] is 3.59% (active); in assay [8], 48%; in [9] it was 12.4%; in [10] it was -30.3% (active).
Take `CC1CCc2c(sc3nc(SCC(=O)N/N=C/c4ccc(Cl)cc4)n(-c4ccccc4)c(=O)c23)C1` (stereo not given): the growth in assay [1] was 90.7%; in assay [2] it was 91%; in assay [3] it was 98.1%; in [4], 78.4%; in assay [5], 107%; in [6], 107%. Besides, the growth was 93.6% in [7], 101% in assay [8], 96.5% in assay [9] and 135% in assay [10].
`C=C(C)[C@@H]1CC[C@]2(COS(C)(=O)=O)CC[C@]3(C)[C@H](CC[C@@H]4[C@@]5(C)CCCNC(C)(C)[C@@H]5CC[C@]43C)[C@@H]12`: the growth in assay [1] is 82%; in [2], 86.5%; in [3], 94.7%; in [4] it was 101%; in assay [5] it was 13.5%; in assay [6], 76.4%. The growth in [7] was 85.4%; in [8], 54.2%; in assay [9], 91.5%; in assay [10], 0.735% (active).
For the molecule `COc1ccc2c(c1)c(-c1nn3c(=O)cc(-c4ccccc4)nc3s1)cn2C`, the growth is 63% in [1]; 21.1% in assay [2]; 65.2% in [3]; 43.2% in [4]; 21.7% in assay [5]; 18.7% in assay [6]. Further, the growth was -34% (active) in [7], 56.7% in assay [8], 37.8% in assay [9] and 27.2% in [10].
With `COc1ccc2c(C3=C(c4c[nH]c5ccccc45)C(=O)N(O)C3=O)coc2c1`, the growth in assay [1] is 93%; in assay [2], 74.9%; in assay [3], 96.8%; in [4], 84.7%; in [5], 90.3%; in assay [6] it was 96%. Besides, the growth in assay [7] is 68.4%; in assay [8], 96.6%; in [9] it was 93.8%; in assay [10], 99.2%.
Regarding `Cc1ccc(Cc2cnc(NC(=O)/C(C#N)=C/c3ccc(-c4ccc(Cl)cc4)o3)s2)cc1`, the growth in [1] was 91.3%; in [2] it was 117%; in assay [3] it was 84.9%; in assay [4], 101%; in assay [5] it was 83.8%; in assay [6], 66.9%. In addition, the growth in assay [7] is 96.9%; in assay [8] it was 103%; in [9], 99.9%; in assay [10], 93.8%.
For the molecule `CC(=O)C1=NN(c2ccc(Cl)cc2)C(=O)CN1C`, the growth in assay [1] is 94.9%; in assay [2], 105%; in assay [3] it was 101%; in assay [4], 103%; in [5] it was 108%; in assay [6], 107%. For the same molecule, the growth was 95.6% in assay [7], 96.2% in assay [8], 91.2% in assay [9] and 106% in assay [10].
Consider `O=C1c2c(c3c4cc(Br)ccc4[nH]c3c3ccc4ccccc4c23)C(=O)N1CCN1CCCCC1`, for which the growth in assay [1] is 37.8%; in assay [2], 69.2%; in assay [3], 78%; in [4], 33.8%; in assay [5] it was -67.7% (active); in assay [6], 51.3%. The growth in assay [7] is 68%; in [8] it was 7.63% (active); in assay [9] it was -84.2% (active); in assay [10], 61.7%.
In the case of `CCOC(=O)c1c(NC(=O)c2ccc(C(C)(C)C)cc2)sc2cc(OCCN3CCCCC3)ccc12`, the growth was 88.6% in assay [1]; 101% in assay [2]; 83.1% in [3]; 91.1% in assay [4]; 13.9% in assay [5]; 66.1% in [6]. In addition, the growth in [7] is 96.8%; in assay [8], 77%; in assay [9] it was 75.5%; in [10], 25.6%.
Regarding `CC(C)C(=O)Nc1ccc(-c2nc(-c3cccc(O)c3)c(-c3ccnc(Br)c3)[nH]2)cc1`, the growth in [1] is 63.4%; in assay [2], 65.4%; in assay [3] it was 65.8%; in assay [4] it was 42.6%; in assay [5], 46.5%; in [6], 39.5%. Moreover, the growth in assay [7] is 48.4%; in assay [8], 69.8%; in assay [9] it was 12.9%; in [10] it was 59.3%.
With `CNC(=O)c1cc(Oc2ccc3nc(NC(=O)c4cccc(C(F)(F)F)c4)sc3c2)ccn1`, the growth in assay [1] is 101%; in [2], 104%; in assay [3], 103%; in assay [4], 117%; in assay [5] it was 103%; in assay [6], 110%. Besides, the growth was 98.9% in assay [7], 101% in [8], 97.2% in assay [9] and 112% in [10].
Take `CN1CCN(c2ccc(C(=O)/C=C/c3ccc(Cl)c(C(F)(F)F)c3)cc2)CC1`: the growth in [1] is 81.5%; in assay [2], 86%; in [3], 78.8%; in assay [4] it was 88.9%; in assay [5] it was 88%; in [6], 41.8%. The growth is 76.4% in assay [7], 72.8% in [8], 79.9% in assay [9] and 60.6% in [10].
In the case of `CCCCCc1ccc(S(=O)(=O)N(C(C)=O)c2cccc(-c3csc(N(CCN4CCN(C)CC4)C(C)=O)n3)c2)cc1`, the growth in assay [1] is 48.9%; in assay [2], 85.3%; in assay [3], 61.1%; in [4], 83.5%; in assay [5] it was -21.4% (active); in assay [6] it was 34%. Also, the growth was 69.8% in assay [7], 39.5% in [8], 6.89% (active) in assay [9] and -61% (active) in assay [10].
Consider `CC1(C)CC[C@]2(C(=O)N3CCCNCC3)CC[C@]3(C)C(=CC[C@@H]4[C@@]5(C)CCC(=O)C(C)(C)[C@@H]5CC[C@]43C)[C@H]2C1`, for which the growth is 101% in [1]; 103% in assay [2]; 101% in [3]; 109% in assay [4]; 106% in assay [5]; 96.6% in assay [6]. For the same molecule, the growth is 98.6% in assay [7], 106% in assay [8], 99.5% in [9] and 115% in assay [10].
Consider `NNC(=O)c1sc2nc(-c3cnccn3)cc(-c3cccs3)c2c1N`, for which the growth in [1] is 98.6%; in [2] it was 89.7%; in assay [3] it was 74.4%; in assay [4], 91.6%; in [5] it was 103%; in assay [6], 101%. The growth in assay [7] was 101%; in assay [8], 102%; in assay [9], 108%; in assay [10], 102%.
`Oc1ccc(CSc2nnc(-c3ccc(Oc4ccccc4)cc3)n2-c2ccccc2)c2cccnc12`: the growth was 21.3% in [1]; 18.9% in assay [2]; 18.3% in assay [3]; 15% in assay [4]; 0.254% (active) in assay [5]; 10.5% in assay [6]. For the same molecule, the growth is 15% in assay [7], 11.8% in assay [8], 21.6% in assay [9] and 27.7% in assay [10].
